Source: PubChem (National Center for Advancing Translational Sciences (NCATS))
ERG-DNA inh: blocks human ERG Ets domain binding to DNA; P11308; fluorescence polarization, His-ERG Ets domain / labelled DNA; Potency, µM (doses to about 76.9 µM), without a hit: at the top dose FP activity, negative = inhibition, hits mostly inhibitors; actives 0.028% (n = 370,000); active means well fitted inhibition curve with a large enough effect in the polarisation, with a control signal flat; inconclusive means small, poorly fitted or top-dose-only effect, or effect the other way, or a change in a side signal; inactive means no such curve, though single readings can be large or run the other way; the % refers to the polarisation;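 further: polarization taken with two DNA probes labelled with fluorescein and Texas red; % of control where 0% means no effect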
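His-tagged ERG Ets domain (1 uM in the protein solution; 300mM KCl, 50mM Tris-HCl, 1mM EDTA, 1mM DTT, pH 7.5) received compound, then a probe mix of 5 nM fluorescein-DNA and 100nM Texas-615-DNA. Fluorescence polarization was read for both dyes.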
Mito fusion act: mitochondrial division inhibition or fusion activation; S. cerevisiae fusion-defective mutant growth rescue, CellTiterGlo 48 h; Potency, µM (top dose mostly 46.1 µM), for inactives: at the highest dose growth rescue (activation), actives largely listed as activators; actives 0.23% (n = 320,000); further: % of control where 0% means no effect; nearly all actives have a fitted effect of over 45% in size
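Compounds are tested for their ability to restore growth of mitochondrial fusion-defective yeast strains at non-permissive 37C in YPEG medium over 48 hours. Viability is quantified by luciferase luminescence.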
B2AR arrestin: beta2AR (human) beta-arrestin recruitment activity; beta-arrestin recruitment to beta2AR, cell-based reporter; AID 492947; Potency, µM (doses to about 46.1 µM), for the others: at the highest dose activation, hits mostly activators; P07550; actives 0.02% (n = 330,000);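 further: 0% = DMSO controls and full agonism = EC100 isoproterenol or metaproterenol; nearly all actives have a fitted effect of over 65% in size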
Target sequence (P07550 whole entry, looked up): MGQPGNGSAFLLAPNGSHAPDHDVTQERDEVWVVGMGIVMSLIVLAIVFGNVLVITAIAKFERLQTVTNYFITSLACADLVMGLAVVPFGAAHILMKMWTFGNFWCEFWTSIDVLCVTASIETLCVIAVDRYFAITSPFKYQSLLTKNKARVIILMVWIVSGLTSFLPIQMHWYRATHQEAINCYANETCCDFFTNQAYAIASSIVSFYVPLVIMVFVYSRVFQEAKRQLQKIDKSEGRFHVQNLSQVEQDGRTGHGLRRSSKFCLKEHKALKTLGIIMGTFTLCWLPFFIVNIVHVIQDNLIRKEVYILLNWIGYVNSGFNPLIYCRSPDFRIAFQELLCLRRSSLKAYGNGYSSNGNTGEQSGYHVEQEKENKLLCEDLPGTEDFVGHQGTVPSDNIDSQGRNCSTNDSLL
BRCA1 expr act: activators of BRCA1 expression; actives 1.1% (n = 380,000); AID 624202; Potency, µM (top dose mostly 46.1 µM), inactives show at the highest dose activation, hits mostly activators; MCF7-BRCA1-FFLuc reporter, luminescence, 48 h; response scale: scaled: vehicle 0%, 10 µM genistein 100%; further: nearly all actives have a fitted effect of over 80% in size
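Luminescence from a BRCA1-driven firefly luciferase in MCF7 cells was read after 48 h compound exposure at 37 C. Data normalized against DMSO and a 10microM genistein activation control, then curve-fitted across the titration.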
An asterisk follows results filed as active. This is a sample that favours compounds with a hit; in the whole collection about 1.2% have one here. Unless noted, the call rests on the fitted dose curve; in most records, active means well fitted curve in the direction sought with a large enough effect; inconclusive means small, poorly fitted or top-dose-only effect, or another doubt; inactive means no such curve, though single readings can be large; an effect the other way counts as inactive or inconclusive. Potency means the concentration at half of the fitted maximal effect.

What do the screens show for `O=C1c2cccc3c(O)ccc(c23)C(=O)N1Cc1ccccc1`?
ERG-DNA inh: inconclusive; Mito fusion act: 17.8µM*; B2AR arrestin: -0.1%; BRCA1 expr act: -62.8%

How did CCCCCn1cnc2c(sc3nc4c(cc32)CSC(C)(C)C4)c1=O do in these assays?
Mito fusion act: 3.1%; B2AR arrestin: -1.1%; BRCA1 expr act: 2.24µM*

How did CC(C)(NC(=O)NC(CO)c1ccccc1)c1cccc(C(C)(C)NC(=O)NC(CO)c2ccccc2)c1 (stereo not drawn) do in these assays?
ERG-DNA inh: 7.1%; Mito fusion act: 1.0%; B2AR arrestin: 6.51µM*; BRCA1 expr act: 7.2%

How did O=Cc1ccc(N2N=C(c3ccccc3)CC2c2ccccc2)cc1 (stereo not drawn) do in these assays?
ERG-DNA inh: -7.7%; Mito fusion act: 8.91µM*; B2AR arrestin: -0.5%; BRCA1 expr act: 2.0%

What do the screens show for `O=C(Nc1c(C(=O)Nc2ccc(F)cc2)oc2ccccc12)c1ccccc1F`?
ERG-DNA inh: 3.2%; BRCA1 expr act: 6.7%

What do the screens show for `COc1ccccc1-c1nnc(SCC(=O)c2ccc(F)cc2)n1-c1ccccc1`?
ERG-DNA inh: 1.2%; BRCA1 expr act: -35.9%

Results for O=C(Nc1ccc2nc(SCC(=O)N3CCc4ccccc43)sc2c1)c1ccc(F)cc1 ?
ERG-DNA inh: 2.7%

Results for CCCOc1ccc(C(=O)Nc2cc(-c3nc4ccccc4[nH]3)ccc2C)cc1 ?
ERG-DNA inh: 2.3%

How did Cc1ccc(-n2nc(C)cc2Nc2ncc(Cl)cc2Cl)cc1 do in these assays?
ERG-DNA inh: -2.1%; Mito fusion act: -2.2%; B2AR arrestin: -0.4%; BRCA1 expr act: -13.4%

How did COc1ccc(C)cc1NC(=O)Nc1ccc(C(=O)N2CCCC2)cc1 do in these assays?
ERG-DNA inh: -6.5%; Mito fusion act: 0.6%; B2AR arrestin: 3.2%; BRCA1 expr act: 7.94µM*

Results for COc1cccc(CNC(=O)C2CCN(c3nnc(-n4c(C)ccc4C)s3)CC2)c1 ?
ERG-DNA inh: -0.6%

How did Oc1cc2cc(-c3csc(-c4ccc(F)cc4)n3)ccc2[nH]1 do in these assays?
BRCA1 expr act: 25.0%

How did Fc1cccc(F)c1-c1nc(-c2ccncc2)no1 do in these assays?
ERG-DNA inh: 7.2%; Mito fusion act: -5.8%; B2AR arrestin: -0.4%; BRCA1 expr act: 8.91µM*

Results for COc1ccc(CN(Cc2ccccc2)C(=O)Nc2ccccc2)cc1COc1ccc(NC(C)=O)cc1 ?
BRCA1 expr act: -10.2%

How did N/C(=N\OC(=O)c1ccco1)c1ccc(Br)cc1 do in these assays?
ERG-DNA inh: 7.9%; Mito fusion act: 4.9%; B2AR arrestin: 0.2%; BRCA1 expr act: 2.51µM*

Results for Cc1nn(CCOc2ccccc2)c(=O)n1-c1c(F)cccc1F ?
ERG-DNA inh: -9.8%; Mito fusion act: -3.1%; B2AR arrestin: 0.2%; BRCA1 expr act: 5.62µM*

What do the screens show for `CCc1sc(-c2cc3cccc(OC)c3oc2=O)nc1-c1ccccc1`?
BRCA1 expr act: 2.0%

What do the screens show for `O=C(Cc1ccc(F)cc1)NCCc1csc(-c2ccc(C(F)(F)F)cc2)n1`?
ERG-DNA inh: 1.4%; BRCA1 expr act: -15.5%

Results for Cc1ccc(NC(=O)N2CCc3ccccc3C2)cc1C ?
ERG-DNA inh: 14.0%; Mito fusion act: 0.9%; B2AR arrestin: 0.4%; BRCA1 expr act: 10µM*

What do the screens show for `CC(/C=N/NC(=O)Cc1cccn1C)=C\c1ccccc1`?
ERG-DNA inh: -3.9%; Mito fusion act: 0.0%; B2AR arrestin: 2.9%; BRCA1 expr act: 11.2µM*

Results for CNC(=O)c1c(Br)cnn1-c1ccc(C)cc1 ?
ERG-DNA inh: -4.4%; Mito fusion act: 2.8%; B2AR arrestin: 0.2%; BRCA1 expr act: inconclusive

Results for Cc1oc(-c2ccc(Cl)cc2)cc1C(=O)N1CCC1(C)C(=O)O (stereo not drawn) ?
BRCA1 expr act: 8.91µM*

How did COc1ccc(OC(=O)c2cnn(-c3ccccc3)c2C)cc1 do in these assays?
ERG-DNA inh: 7.6%; Mito fusion act: 14.0%; B2AR arrestin: -0.1%; BRCA1 expr act: 10µM*

How did CCN(C(=O)c1cccs1)c1nc(-c2ccc(OC)cc2)cs1 do in these assays?
ERG-DNA inh: -15.7%; Mito fusion act: -6.2%; B2AR arrestin: -1.3%; BRCA1 expr act: 12.6µM*
